# Assay results published in PubChem BioAssay AID1794835 (Parasite Biology Lab, Institute for Biomedicine and …, 2023).
# The campaign covered roughly 2,500 compounds. About 45 (2%) were called active. This is one part of a sample in which actives are shown more often than they occur. Cut-off read from the data, not from the text of the source: active = inhibition mostly above about 45% (no sharp cut-off); inactive = mostly below about 37%.
# Assay: anti-Giardia activity of synthetic compounds – Compounds Australia Scaffold Library subset, 24/48 h, primary screen (AID 1794835);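 for inhibition: 0% = parasite counts in DMSO vehicle wells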
# Conditions: Giardia lamblia BRIS/91/HEPU/1279 trophozoite counts, imaging, at 10 µM
# [1] = measured here: growth inhibition at 24 h, stronger effect = higher value
structure (smiles),measurement,setting,value
CC(=O)Nc1ccc([N+](=O)[O-])c2nonc12,inhibition,stronger effect = higher value,63.4% (active)
same,inhibition,[1],45%
CCc1ccc(NC(=O)[C@@H]2c3cc(OC)c(OC)cc3C(=O)N3CCCC[C@@H]23)cc1,inhibition,stronger effect = higher value,28.1% (inactive)
Cc1nn(C)c(C)c1CC(=O)N1CCC(N2CCCC2)C1 (stereo unspecified),inhibition,,inactive
CSc1ccc(C2NCc3ccccc3-n3cccc32)cc1 (stereo unspecified),inhibition,stronger effect = higher value,3.9% (inactive)
same,inhibition,[1],18.8%
COc1ccc(C2c3cccn3-c3ccccc3CN2C(=O)CCC(=O)NC2CCCCC2)cc1 (stereo unspecified),inhibition,,inactive
O=[N+]([O-])c1ccc(N2CCC(c3ncc[nH]3)CC2)c2ccncc12,inhibition,stronger effect = higher value,88.1% (active)
same,inhibition,[1],64.1%
Cc1cccc(NC(=O)CN2CC(c3ccccc3)CC2=O)c1 (stereo unspecified),inhibition,stronger effect = higher value,10.4% (inactive)
same,inhibition,[1],2.3%
CC(=O)N1N=C2C3CCN(CC3)[C@@H]2[C@@H]1c1cccc2ccccc12,outcome,,inactive
same,inhibition,[1],4.2%
Cc1ccc2c(C3CCNCC3)c[nH]c2c1,inhibition,,inactive
Cc1cccc(OCC(=O)N2CCN(Cc3nnsc3Cl)CC2)c1C,inhibition,stronger effect = higher value,35.2% (inactive)
same,inhibition,[1],20.5%
